Compounds with a hit are over-represented: about 2.4% of the library has one in this group of screens.
D2 ag-1 = human D2 receptor agonism in beta-arrestin assay; P14416; DiscoveRx PathHunter D2 beta-arrestin, luminescence, 90 min; 100% = 57 uM dopamine signal; activation, % (no concentration beside the values); 0.084% of 360,000 active; AID 624465; in the data active means activation above about 40%; inconclusive means between about 15% and that limit
Target sequence (P14416 whole entry, looked up): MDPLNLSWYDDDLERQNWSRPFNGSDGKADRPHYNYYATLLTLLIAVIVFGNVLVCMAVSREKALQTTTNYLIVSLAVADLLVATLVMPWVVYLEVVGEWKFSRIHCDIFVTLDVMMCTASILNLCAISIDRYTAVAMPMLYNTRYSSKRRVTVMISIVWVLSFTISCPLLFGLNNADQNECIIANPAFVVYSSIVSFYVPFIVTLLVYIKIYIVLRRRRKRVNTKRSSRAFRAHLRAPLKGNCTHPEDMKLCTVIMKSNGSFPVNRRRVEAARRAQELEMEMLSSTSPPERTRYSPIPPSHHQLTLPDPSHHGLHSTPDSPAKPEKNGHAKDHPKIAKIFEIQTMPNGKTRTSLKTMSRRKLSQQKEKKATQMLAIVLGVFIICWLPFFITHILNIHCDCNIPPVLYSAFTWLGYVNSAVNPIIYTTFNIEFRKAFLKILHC
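DiscoveRx PathHunter D2 beta-arrestin cells (2,100/well) attached overnight, then compound-stimulated 90 min at 37 C in HBSS/10 mM HEPES/0.1% Tween-20 buffer; beta-galactosidase complementation read by luminescence after 1 h at ambient temperature. Dopamine 57 uM final (EC100) as control.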
D2 PAM-1 = positive allosteric modulators of human D2 dopamine receptor; DiscoveRx D2 beta-arrestin cells, luminescence, 90 min; 100% = 57 uM dopamine signal; potentiation, % (concentration not given with the values); 0.23% of 360,000 active; AID 624464; in the data active means potentiation above about 50%; inconclusive means mostly about 30% to 49%
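PathHunter D2 cells, attached overnight at 37 deg C, received compound in DMSO plus dopamine at EC20 (50 nM final) for 90 min at 37 deg C. Beta-arrestin recruitment was read as luminescence after 1 h with detection reagent at ambient temperature.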
D2 antag = antagonists of human D2 dopamine receptor. P14416. HEK293 TREx D2 cells, calcium flux, dopamine EC80. inhibition, % at 10 µM. 2% of 340,000 active. AID 485344; in the data active means inhibition above about 30%; inactive means below that, where a call was filed
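Dopamine at EC80 is the agonist stimulus; test compounds precede it by 180 s. Calcium flux read kinetically in a force-coupled, inducible HEK293 T-REx D2 cell line.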
D2 PAM-2 = positively modulates the human D2 dopamine receptor allosterically. HEK293 T-REx D2, calcium flux, EC20 dopamine potentiation. potentiation, % at 10 µM. 0.34% of 340,000 active;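 active means potentiation over 3 SD above the plate norm, cut at about 30% in these data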
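Potentiation of an EC20 dopamine calcium response is measured in a force-coupled, tetracycline-inducible Hek293 Trex D2 line. Compound-only kinetic reads over 180 s flag agonists before dopamine addition.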
D2 ag-2 = agonists of human D2 dopamine receptor; P14416; HEK293 T-REx D2 cells, calcium flux agonist mode; activation, % at 2 µM; 0.53% of 340,000 active; AID 485358;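 active means activation over 3 SD above normal in the single-dose calcium agonist read, cut at about 30% in these data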
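Tetracycline-induced HEK293 T-REx cells with force-coupled D2 receptor, plated overnight at 30 C, loaded with no-wash calcium dye. After a 10 s baseline, compound was pin-added and calcium flux read kinetically for 180 s; calcium rises flagged agonists.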
Each line names hits and unclear results; the compound was inactive in the other large screens.

CCCCNC(=O)C1CCN(S(=O)(=O)c2c(C)noc2/C=C\c2ccc(OC)cc2)CC1	D2 antag 39.6
COc1cc(CC2COC(c3ccc(O)c(OC)c3)C2COC(C)=O)ccc1O (stereo unspecified)	D2 antag 45
O=C(CN(c1ccc(Cl)c(C(F)(F)F)c1)S(=O)(=O)c1ccccc1)N1CCOCC1	D2 antag 35
Cc1ccc(CCNC(=O)c2c(C)oc3ncn(CC(C)C)c(=O)c23)cc1	none (no result: D2 ag-1, D2 PAM-1, D2 antag)
COc1ccccc1N1CCN(CCc2n[nH]c(=S)n2-c2ccccc2)CC1	D2 antag 52
O=C(CCn1c(=O)sc2ccccc21)NCCC1=CCCCC1	D2 antag 37
O=C(c1cccc(F)c1)N1CCC(c2c[nH]c3ccccc23)(c2c[nH]c3ccccc23)CC1	none (no result: D2 ag-1, D2 PAM-1, D2 antag)
CS(=O)(=O)N1CCCC(C(=O)NCCCN2CCC(Cc3ccccc3)CC2)C1 (stereo unspecified)	D2 antag 46.3
Nc1c(C(=O)c2ccccc2)sc2nsc(SCCN3CCCC3)c12	D2 ag-2 37
O=C(CCCCCCN1C(=O)c2ccccc2C1=O)NC1CCCCC1	D2 antag 32.5
O=S(=O)(Nc1cccc(S(=O)(=O)N2CCOCC2)c1)c1cccs1	D2 ag-2 32
Cn1c(SCC(=O)N2CCCc3ccccc32)ncc(C(=O)Nc2ccccc2)c1=O	none (no result: D2 ag-1, D2 PAM-1, D2 antag)
O=C(CCn1c(=O)sc2ccccc21)NCc1ccco1	D2 antag 42
Cc1cccc(Nc2ncnc(N)c2[N+](=O)[O-])n1	none
CCOC(=O)c1nnn(C(CC)C(=O)Nc2ccc(F)cc2)c1C(=O)OCC (stereo unspecified)	none (no result: D2 ag-1, D2 PAM-1, D2 antag)
CCOC(=O)C1(CCc2ccccc2)CCN(Cc2cnc(N(C)C)s2)CC1	D2 antag 51
CCC(=O)N1CCCc2cc(S(=O)(=O)N3CCC(C(=O)Nc4ccccc4CC)CC3)ccc21	none (no result: D2 ag-1, D2 PAM-1, D2 antag)
C/C(=N\NC(=S)NCC(C)(C)C)c1cc(F)cc(F)c1O	D2 antag 36.7
Cc1noc(C)c1CSc1nc2ccccc2n1CCc1ccccc1	D2 PAM-2 35
Cc1ccc(NC(=O)CCCCCN2C(=O)c3ccccc3C2=O)nc1	none
Cc1ccccc1OCc1ccc(-c2nc(C#N)c(NCc3cccnc3)o2)o1	none (no result: D2 ag-1, D2 PAM-1, D2 antag)
CCOC(=O)C1CCN(C(=O)C2CCN(S(=O)(=O)c3c(C)noc3/C=C/c3ccc(C)cc3)CC2)CC1	none (no result: D2 ag-1, D2 PAM-1, D2 antag)
Cc1c(Br)c([N+](=O)[O-])nn1CC(=O)NC1CCCCCC1	D2 antag 41.5
O=c1c2cc(N3CCOCC3)ccc2[nH]c(=S)n1CCCN1CCCCCC1	D2 antag 39
O=C(CN1CCN(C(=O)c2ccco2)CC1)NCc1ccc(Cl)cc1	D2 antag 32.4
CCn1c(=O)c(CCC(=O)NCCN2CCOCC2)c(C)c2c(C)nn(-c3ccccc3)c21	none
Cc1ccc(C)c(N(C)C(=O)CCNC(=O)Cn2cnc3ccccc3c2=O)c1	none (no result: D2 ag-1, D2 PAM-1, D2 antag)
CC(C)NS(=O)(=O)c1ccc(OCC(=O)N2CCCC2)cc1	none (no result: D2 antag, D2 ag-2)
CCOc1ccc(NC(=O)c2cnn3c2NC(c2cccc(OC)c2)=CC3c2ccccc2)cc1 (stereo unspecified)	none (no result: D2 ag-1, D2 PAM-1, D2 antag)
CCN(c1ccccc1C)S(=O)(=O)c1nnc(NC(=O)c2ccc(OC)c(OC)c2)s1	none (no result: D2 ag-1, D2 PAM-1, D2 antag)
Cc1ccc(NC(=O)CN2C(=O)CCc3ccccc32)cc1C	none (no result: D2 ag-1, D2 PAM-1, D2 antag)
Cc1ccc(/C=C/c2onc(C)c2S(=O)(=O)N2CCC(C(=O)N3CCCCC3)CC2)cc1	D2 antag 34.1
O=C(c1cc(-c2ccc(Cl)cc2Cl)on1)N1CCN(C(=O)c2ccco2)CC1	D2 PAM-2 49
CCN1CCc2nc3sc(C(=O)c4ccccc4)c(N)c3cc2C1	none (no result: D2 ag-1, D2 PAM-1, D2 antag)
COC(=O)c1[nH]c2ccccc2c1NC(=O)C(C)N1CCOCC1 (stereo unspecified)	none (no result: D2 antag, D2 ag-2)
CCOc1ccc(N(CC(=O)Nc2cc(C)cc(C)c2)S(C)(=O)=O)cc1	D2 antag 40.8
CCOc1ccccc1NC(=O)Cn1c(=O)n(Cc2ccc(OC)cc2)c(=O)c2oc3ccccc3c21	none (no result: D2 ag-1, D2 PAM-1, D2 antag)
CN(C)CCOC(c1ccccc1)c1ccccc1	none
CC(C)(C)n1nnnc1CN1CCN2CCCC2C1 (stereo unspecified)	D2 antag 37
CCOC(=O)/C(N=Nc1ccc2c(c1)OCO2)=C(\C)O	D2 PAM-2 119
COc1ccccc1CNC(=O)CSc1nc(=O)[nH]c2c1CCCC2	none (no result: D2 ag-1, D2 PAM-1, D2 antag)
Cc1ccc2c(c1)cc(C(=O)NCc1ccc(F)cc1)n2C	none (no result: D2 ag-1, D2 PAM-1, D2 antag)
COc1ccccc1N1CCN(S(=O)(=O)c2ccc3c(c2)CC(C)N3C(C)=O)CC1 (stereo unspecified)	D2 antag 33
Nc1c(C(=O)Nc2ccccc2)nnn1Cc1ccc(F)cc1Cl	none (no result: D2 ag-1, D2 PAM-1, D2 antag)
O=C(c1ccccc1)c1ccc2c(c1)OCCOCCOCCOCCO2	D2 antag 50
O=C(Nc1ccccc1-c1nnn(CC(=O)N2CCCc3ccccc32)n1)c1ccc(Cl)cc1	D2 antag 47.4
O=C(Oc1ccc(Cl)c2cccnc12)N1CCCCC1	none
CCOC(=O)C1(Cc2ccccc2)CCN(Cc2cnn(-c3ccccc3)c2)CC1	D2 antag 33.3
CCCc1cc(=O)[nH]c2nnc(SCC(=O)Nc3ccc(OC)cc3)n12	none (no result: D2 ag-1, D2 PAM-1, D2 antag)
CC(C)CC(=O)n1nc(-c2ccco2)nc1NCc1ccc(Cl)cc1	none (no result: D2 ag-1, D2 PAM-1, D2 antag, D2 ag-2)
CCOc1ccc(-n2c(=O)c3c(C)c(C)sc3n(CC(=O)c3ccccc3)c2=O)cc1	none (no result: D2 ag-1, D2 PAM-1, D2 antag)
CC(=O)N1CCN(c2ccccc2NC(=O)c2ccc3ccccc3c2)CC1	D2 antag 46.3
COc1ccc(C2c3[nH]c4ccc(OC)cc4c3CCN2C(=O)Nc2ccccc2)cc1 (stereo unspecified)	none (no result: D2 ag-1, D2 PAM-1, D2 antag)
CCOc1cc(N2CCOCC2)c(OCC)cc1NC(=O)C1=COCCO1	D2 antag 39.1
CC(OC(=O)Cn1c(C(F)(F)F)nc2ccccc21)C(N)=O (stereo unspecified)	D2 antag 40
COc1ccc(CNC(=O)CSc2nnc(C)c3c(C)n(-c4ccccc4)nc23)c(OC)c1	none (no result: D2 ag-1, D2 PAM-1, D2 antag, D2 ag-2)
CCOC(=O)c1nnn(-c2nonc2N)c1CN1CCCCCC1	none
O=c1c2cccnc2n(Cc2ccccc2F)c(=O)n1Cc1ccc(F)cc1	none (no result: D2 ag-1, D2 PAM-1, D2 antag, D2 ag-2)
COc1ccc(OC)c(CNC(=O)c2nn(-c3ccc(OC)c(Cl)c3)c(=O)c3c2c2ccccc2n3C)c1	none (no result: D2 ag-1, D2 PAM-1, D2 antag)
COc1cccc(-n2cc(CN(C)C(=O)C3CCC(=O)N(C4CC4)C3)cn2)c1 (stereo unspecified)	none (no result: D2 antag, D2 PAM-2, D2 ag-2)
S=C(Nc1ccccc1Cl)NC1CCN(Cc2ccccc2)CC1	D2 antag 84.6
Cc1ccc2nc(CSc3nnc(-c4ccncc4)n3C)cc(=O)n2c1	D2 antag 71.2
CC(NC(=O)CSc1nc(-c2cccc(Cl)c2)nc2cc(=O)[nH]n12)c1nc2ccccc2n1C (stereo unspecified)	none (no result: D2 ag-1, D2 PAM-1, D2 antag)

High-throughput results: PubChem, National Center for Advancing Translational Sciences (NCATS)
